From PubChem
697 NFkB inh – lowers PMA/ionomycin-induced NF-kB signal in 697 B cells. actives 0.33% (n = 330,000). 697 B-cell NF-kB luciferase reporter, 16 h. inhibition, % at 4 µM; in the data active means inhibition above about 35%
Gli-Sufu block – blocks Gli-Sufu signaling in a luciferase reporter. actives 0.74% (n = 340,000). inhibition, % at 5 µM. Sufu-KO-LIGHT fibroblasts, Gli luciferase reporter luminescence;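 active means inhibition above about 55%, limit read from the data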
Beta cell apopt – blocks beta cell apoptosis | INS-1E cytokine-induced death, ATP luminescence, 48 h; percent of positive-control rescue, neutral wells zero | protection from apoptosis, % (no concentration beside the values) | actives 0.8% (n = 300,000);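 active means Every replicate reaches about 75%, or at least half do and their mean reaches it too, limit read from the data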;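 further: higher means more ATP so stronger rescue from cytokine killing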
Jurkat NFkB inh – inhibitors of the PMA/ionomycin-induced NF-kB reporter in Jurkat cells; AID 435003; actives 0.53% (n = 330,000); inhibition, % at 4 µM; PMA/ionomycin-induced NF-kB luciferase reporter, luminescence; in the data active means inhibition above about 50%
Mdm2-MdmX inh – human Mdm2/MdmX binding inhibition; actives 3% (n = 330,000); SaOS-2 split-luciferase Mdm2/MdmX complementation, luminescence; O15151+Q00987; inhibition, % at 8 µM; AID 485346;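 active means inhibition of at least 50% at 8 µM in the primary screen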
Target sequence (O15151 whole entry, looked up): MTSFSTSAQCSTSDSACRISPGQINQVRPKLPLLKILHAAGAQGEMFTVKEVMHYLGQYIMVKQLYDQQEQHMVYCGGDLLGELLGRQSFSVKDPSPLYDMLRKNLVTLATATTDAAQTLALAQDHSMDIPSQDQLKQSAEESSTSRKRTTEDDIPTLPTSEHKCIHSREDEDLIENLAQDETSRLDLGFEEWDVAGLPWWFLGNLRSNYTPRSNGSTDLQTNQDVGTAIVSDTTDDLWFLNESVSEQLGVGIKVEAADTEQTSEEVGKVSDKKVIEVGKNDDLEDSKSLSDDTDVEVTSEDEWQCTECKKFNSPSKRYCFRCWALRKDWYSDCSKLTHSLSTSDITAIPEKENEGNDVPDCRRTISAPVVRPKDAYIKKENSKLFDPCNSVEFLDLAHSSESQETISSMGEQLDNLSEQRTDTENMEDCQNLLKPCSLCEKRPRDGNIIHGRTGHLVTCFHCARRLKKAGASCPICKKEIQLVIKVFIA
Target sequence (Q00987 whole entry, looked up): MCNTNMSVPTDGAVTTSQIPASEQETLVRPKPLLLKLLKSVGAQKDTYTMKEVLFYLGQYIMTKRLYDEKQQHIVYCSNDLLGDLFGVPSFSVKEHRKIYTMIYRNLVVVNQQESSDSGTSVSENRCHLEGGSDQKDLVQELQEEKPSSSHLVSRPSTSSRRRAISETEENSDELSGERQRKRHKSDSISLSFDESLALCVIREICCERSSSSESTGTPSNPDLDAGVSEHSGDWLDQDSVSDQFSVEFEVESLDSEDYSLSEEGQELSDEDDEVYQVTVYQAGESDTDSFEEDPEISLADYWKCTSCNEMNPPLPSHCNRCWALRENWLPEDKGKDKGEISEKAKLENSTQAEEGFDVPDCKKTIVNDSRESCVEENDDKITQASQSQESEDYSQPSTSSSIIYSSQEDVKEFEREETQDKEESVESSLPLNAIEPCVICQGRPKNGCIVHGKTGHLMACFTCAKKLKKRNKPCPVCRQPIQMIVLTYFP
697 NFkB conf – lowers PMA/ionomycin-induced NF-kB signal in 697 B cells. shares compounds with 697 NFkB inh. 697 B-cell NF-kB luciferase, 16 h. inhibition, % at 4 µM. actives 35% (n = 2,000); in the data active means inhibition mostly above about 28%, no sharp cut-off; inactive means mostly below about 22%
Of the large screens only hits and unclear results are named; the others gave an inactive call (follow-up assays come after a bar, where shown). Sampled rows, rich in hits. Any-hit rate of the full collection: about 4%.

Cc1ccc(NCC(O)C(O)C(O)CO)c(N=Nc2ccccc2)c1C (configuration not stated)	none
CN(C)CCCNC(=O)/C(=C/c1ccc(-c2ccc([N+](=O)[O-])cc2)o1)NC(=O)c1ccccc1	none
COCCNc1nc(N2CCCCC2)c2cnn(C)c2n1	none
COc1cc2cnc(C3=CCCCC3)cc2cc1OC	none
CC1Oc2ccccc2C=C1/C=N/Nc1ccc(C(=O)O)cc1 (configuration not stated)	none | 697 NFkB conf inactive
COc1ccccc1C(=O)OCc1ccc2sc(C)nc2c1	none
COc1ccc(-c2cc3cc4c(cc3cn2)OCO4)cc1	none | 697 NFkB conf inactive
CCOC(=O)c1c(NC(=O)CSc2nnc3c(n2)[nH]c2ccccc23)sc2c1CCN(C)C2	none
CCCN=C1N(C)C[C@@H]2[C@@H]3C(=O)N(Cc4ccccc4)C(=O)[C@@H]3[C@](CC)(C(=O)OC)N12	none (no result: Beta cell apopt, Jurkat NFkB inh)
Cc1ccc(/C=C2\SC(=S)N(CCC(=O)NNC(=O)c3ccncc3)C2=O)cc1	697 NFkB inh 44 | 697 NFkB conf 31
CCN(CC(=O)Nc1ccc(NC(C)=O)cc1)C(=O)c1cccc2ccccc12	none
CCCN1C(=O)c2ccc(C(=O)Nc3ccc4c(c3)OCO4)cc2C1=O	697 NFkB inh 36 (no result: Beta cell apopt) | 697 NFkB conf inactive
CCOCCCNc1nc2c(C)cccn2c(=O)c1/C=C1\SC(=S)N(C(C)CC)C1=O (configuration not stated)	697 NFkB inh 37 | 697 NFkB conf 32
CC1(C)CC2CC(C)(CN2S(=O)(=O)c2ccc(C(=O)Nc3ccc(Cl)c(S(=O)(=O)N4CCOCC4)c3)cc2)C1 (configuration not stated)	none
Cc1ccc(N2C(=O)N3[C@H](c4ccc(Cl)cc4)[C@@H]4C(=O)N(C5CCCCC5)C(=O)[C@@H]4[C@]3(Cc3ccccc3)C2=O)cc1	none
CCN(CC)CCCNC(=O)c1cc2c(-c3cccc(OC)c3)nn(C)c2s1	none
CCOC(=O)Cc1csc(NC(=S)NC(=O)c2ccc(Cl)cc2)n1	697 NFkB inh 45 | 697 NFkB conf 76
COc1cc(CN(C2CCCCC2C)S(=O)(=O)c2ccc(S(=O)(=O)NC3CC3)cc2)cc(OC)c1OC (configuration not stated)	697 NFkB inh 36 | 697 NFkB conf inactive
CCC(c1nnc(SCC(=O)NC2CCCCC2)n1Cc1ccccc1)N(C)C (configuration not stated)	697 NFkB inh 39 | 697 NFkB conf inactive
CCC(C(=O)NCC1CCCO1)N(Cc1ccc(F)cc1)C(=O)CNS(=O)(=O)c1ccccc1 (configuration not stated)	none
COc1ccc(N2CC(O)=C(c3nc(-c4ccc(F)cc4)cs3)C2=N)cc1	none
N=c1ccn(Cc2ccccc2Cl)cc1	697 NFkB inh 46 (no result: Beta cell apopt) | 697 NFkB conf 48
CC(C)Cn1c([N+](=O)[O-])nc2c1c(=O)[nH]c(=O)n2C	697 NFkB inh 37 | 697 NFkB conf 30
COc1ccc(CCNc2cc(C)nc3c(-c4ccc(Cl)cc4)cnn23)cc1OC	none
Cc1nc(N2CCC(C)CC2)c2c(C)c(C(=O)O)sc2n1	697 NFkB inh 35 | 697 NFkB conf inactive
CN(c1nc2nonc2nc1NC1CC1)C1CCOC1 (configuration not stated)	none (no result: Gli-Sufu block)
COc1ccc(-n2ncc3c(N4CCC(C(N)=O)CC4)ncnc32)cc1	697 NFkB inh 60 | 697 NFkB conf 45
Cc1nn(-c2ccc(Cl)nn2)c(=O)c2ccccc12	none (no result: Gli-Sufu block)
Cc1ccc(NC(=O)CCNS(=O)(=O)c2ccc3c(c2)oc(=O)n3C)cc1	697 NFkB inh 41 | 697 NFkB conf inactive
CC1(C)CC2CC(C)(CN2S(=O)(=O)c2ccc(C(=O)Nc3ccc(S(=O)(=O)N4CCOCC4)cc3)cc2)C1 (configuration not stated)	697 NFkB inh 54 (no result: Gli-Sufu block) | 697 NFkB conf 35
Cc1ccc(C)c(NC(=O)c2nc(Cl)ccc2Cl)c1	none
Cc1ccc(/C([O-])=C(/C(=S)NCc2ccc3c(c2)OCO3)[n+]2ccc(N(C)C)cc2)c(C)c1	none
O=C(O)c1ccccc1Nc1cc(Cl)c2nonc2c1[N+](=O)[O-]	none
CCc1cc2c(-c3ccccc3)cc(=O)oc2cc1OC(C)C(=O)NCC1CCC(C(=O)O)CC1 (configuration not stated)	697 NFkB inh 41 | 697 NFkB conf inactive
